The source of these data is PubChem BioAssay AID1813 (Broad Institute, 2009).

Usually inhibition stands for the drop in the measured response relative to a control, in per cent.

The campaign covered roughly 300,000 compounds. About 2,500 (0.83%) were called active. No stated cut-off is given here; in the data, active means inhibition above about 60%; inconclusive means no clear call, values can overlap the other calls; inactive means below that. Shown is part of a subset that was picked to be rich in actives.

A short description of this assay: 5' untranslated region of α-synuclein, MLPCN primary screen (AID 1813).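 Further: H4 neuroglioblastoma cells stably carrying SNCA 5'UTR luciferase fusion; 0% = DMSO wells and 100% = positive control.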 The settings on record: alpha-synuclein 5'UTR reporter, inhibitor activity; active compounds read high; tested at 7.5 µM.
On to `COc1ccc(NS(=O)(=O)c2cc3c(cc2C)N(C(C)=O)CCO3)cc1`, for which the inhibition is 11.8% (inactive). The figure for `CC(C)(C)c1cc(C(=O)N/N=C/c2ccc([N+](=O)[O-])s2)n[nH]1` is 64% (active). `Nc1cc(N2CCCCCC2)c2nonc2c1[N+](=O)[O-]`: the inhibition is 11% (inactive).

Take `CC[C@]1(O)CC2CN(CCc3c([nH]c4ccccc34)[C@@](C(=O)OC)(c3cc4c(cc3OC)N(C=O)[C@H]3[C@@](O)(C(=O)OC)[C@H](OC(C)=O)[C@]5(CC)C=CCN6CC[C@]43[C@@H]65)C2)C1` (stereo partly specified): the inhibition is 102% (active).

Turning to `CN(C)c1ccc(/C=N\S(=O)(=O)c2ccccc2)cc1`, the inhibition was -6.91% (inactive). In the case of `O=c1[nH]c(NCCO)nnc1Cc1ccc(Cl)cc1`, the inhibition is 6.74% (inactive). As for `O=C1C(=O)N(CCCO)C(c2ccccc2)/C1=C(\O)c1ccc(Br)cc1` (stereo unspecified), the inhibition is 4.06% (inactive). Turning to `CCC1CO/C(=C(\C(=C(Cl)Cl)N2CCOCC2)[N+](=O)[O-])N1` (stereo unspecified), the inhibition is -4.02% (inactive).

For `Cc1ccc(C(=O)Nc2nnc(C3=COCCO3)o2)cc1C`, the inhibition was -10.3% (inactive). The figure for `CCOC(=O)N1CCN(S(=O)(=O)c2ccc(C(=O)Nc3ccc(F)cc3F)cc2)CC1` is 69.5% (active); for `CCOC(=O)N1CCN(S(=O)(=O)c2ccc(OC)cc2)CC1` it is 4.08% (inactive). The figure for `COc1ccccc1N1CCN(C(=O)c2cc(=O)c3cc(C)ccc3o2)CC1` is -36.8% (inactive).

For the molecule `CC(=O)Nc1nc2ccccc2n1Cc1ccc(C)cc1`, the inhibition was 48.2% (inactive). On to `CCOC(=O)N1CCN(C(=O)C(=O)Nc2sc3c(c2C#N)CC(C)(C)OC3)CC1`, for which the inhibition is -17.6% (inactive). With `Cc1csc(NC(=O)c2ccc(C)s2)n1`, the inhibition was -174% (inactive). With `COC(=O)Cc1csc(Nc2c(C)n(C)n(-c3ccccc3)c2=O)n1`, the inhibition was 14.1% (inactive).

In the case of `O=C(NC(Nc1nc2ccc([N+](=O)[O-])cc2s1)(C(F)(F)F)C(F)(F)F)c1ccccc1`, the inhibition was 94.1% (active). As to `CCCCCc1ccc(-c2ccc(C(=O)O)cc2)nc1`, the inhibition is -19.1% (inactive). Regarding `C=CCc1cccc2cc(C(=O)Nc3ccc(NC(C)=O)cc3)c(=O)oc12`, the inhibition was -30.5% (inactive). Regarding `Cc1oc2c(c1C(=O)N1CCOCC1)C(=O)c1ccccc1C2=O`, the inhibition was 101% (active). As for `Cn1cc(CNC(=O)c2ccc(OC3CCN(Cc4ccccn4)CC3)cc2)cn1`, the inhibition was 14.6% (inactive). Take `Nc1nonc1-n1nnc(C(=O)N/N=C/c2c[nH]c3ccccc23)c1-c1ccccc1`: the inhibition was 1.28% (inactive). In the case of `COCCN1C(=O)C(=O)/C(=C(/O)c2ccc(S(=O)(=O)N3CCOCC3)cc2)C1c1ccc(OC)c(OC)c1` (stereo unspecified), the inhibition is 0.0342% (inactive). The figure for `O=C(CN1CCOCC1)Nc1cccc([N+](=O)[O-])c1` is 1.99% (inactive); for `O=C(NCCCCCCCCCNC(=O)C(F)(F)F)C(F)(F)F` it is 9.8% (inactive); for `COCCCn1c(SCC(=O)NC2CCCC2)nnc1-c1ccccc1` it is 4.11% (inactive).
